Measurements: the supplement of paper PMC10849652
About 7,900 targets were measured; listed, in parts, are those with a hit and a random draw of the rest. About 0.6% of all pairs of compound and target were hits. A number with no mark means an inactive call.

Experiments:
Experiment in all cases: log2 fold change, soluble protein after heating vs DMSO (PISA); higher = thermal stabilisation; K562 cells, 10 uM, 30 min; active = over 0.2 and 3.5 SD of the protein, either way, in both replicates (recomputed)
[1] = compound: COC1=CC=C(C=C1)CN2C=CC3=C2C=C(C=C3)C(=O)NO
Summary of the method: (§1)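 For each measurement, 10 μM compound was applied for 30 min to K562 cells at 2×10^6 cells/mL. Aliquots were heated for 3 min across 48°C-58°C, pooled, and extracted in PBS with 0.5% NP-40 at 4°C; the supernatant after 21,000xg for 90 min was soluble protein. This was quantified by TMTpro 16plex LC-MS/MS with channel sums equalised, and thermal stability was reported relative to control samples from duplicates, on a log2 fold-change scale.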

filanesib = compound: CON(C)C(=O)N1N=C(c2cc(F)ccc2F)S[C@@]1(CCCN)c1ccccc1 [filanesib]
Summary of the method: as §1

zotarolimus = compound: CO[C@H]1C[C@@H]2CC[C@@H](C)[C@@](O)(O2)C(=O)C(=O)N2CCCC[C@H]2C(=O)O[C@H]([C@H](C)C[C@@H]2CC[C@H](n3cnnn3)[C@H](OC)C2)CC(=O)[C@H](C)/C=C(\C)[C@@H](O)[C@@H](OC)C(=O)[C@H](C)C[C@H](C)/C=C/C=C/C=C/1C [zotarolimus]
Summary of the method: as §1

idasanutlin = compound: COc1cc(C(=O)O)ccc1NC(=O)[C@@H]1N[C@@H](CC(C)(C)C)[C@](C#N)(c2ccc(Cl)cc2F)[C@H]1c1cccc(Cl)c1F [idasanutlin]
Summary of the method: as §1

alisertib = compound: COc1cc(Nc2ncc3c(n2)-c2ccc(Cl)cc2C(c2c(F)cccc2OC)=NC3)ccc1C(=O)O [alisertib]
Summary of the method: as §1

[2] = compound: COc1cc2nc(-c3cc(F)ccc3O)nc(N[C@@H]3CNC[C@H]3C(C)(C)O)c2cc1OC
Summary of the method: as §1

gefitinib = compound: COc1cc2ncnc(Nc3ccc(F)c(Cl)c3)c2cc1OCCCN1CCOCC1 [gefitinib]
Summary of the method: as §1

[3] = compound: COc1cccc2cc(-c3nc([C@H]4CC[C@H](C(=O)O)CC4)n4ncnc(N)c34)[nH]c12
Summary of the method: as §1

lapatinib = compound: CS(=O)(=O)CCNCc1ccc(-c2ccc3ncnc(Nc4ccc(OCc5cccc(F)c5)c(Cl)c4)c3c2)o1 [lapatinib]
Summary of the method: as §1

pictilisib = compound: CS(=O)(=O)N1CCN(Cc2cc3nc(-c4cccc5[nH]ncc45)nc(N4CCOCC4)c3s2)CC1 [pictilisib]
Summary of the method: as §1

UniProt Q8WUX2, sequence (Q8WUX2 whole entry, looked up): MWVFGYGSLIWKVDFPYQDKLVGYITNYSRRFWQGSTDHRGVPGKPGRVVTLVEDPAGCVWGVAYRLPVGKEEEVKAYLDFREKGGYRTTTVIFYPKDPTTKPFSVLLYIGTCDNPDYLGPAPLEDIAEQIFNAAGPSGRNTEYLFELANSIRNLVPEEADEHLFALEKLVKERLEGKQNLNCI
UniProt O15234, sequence (O15234 whole entry, looked up): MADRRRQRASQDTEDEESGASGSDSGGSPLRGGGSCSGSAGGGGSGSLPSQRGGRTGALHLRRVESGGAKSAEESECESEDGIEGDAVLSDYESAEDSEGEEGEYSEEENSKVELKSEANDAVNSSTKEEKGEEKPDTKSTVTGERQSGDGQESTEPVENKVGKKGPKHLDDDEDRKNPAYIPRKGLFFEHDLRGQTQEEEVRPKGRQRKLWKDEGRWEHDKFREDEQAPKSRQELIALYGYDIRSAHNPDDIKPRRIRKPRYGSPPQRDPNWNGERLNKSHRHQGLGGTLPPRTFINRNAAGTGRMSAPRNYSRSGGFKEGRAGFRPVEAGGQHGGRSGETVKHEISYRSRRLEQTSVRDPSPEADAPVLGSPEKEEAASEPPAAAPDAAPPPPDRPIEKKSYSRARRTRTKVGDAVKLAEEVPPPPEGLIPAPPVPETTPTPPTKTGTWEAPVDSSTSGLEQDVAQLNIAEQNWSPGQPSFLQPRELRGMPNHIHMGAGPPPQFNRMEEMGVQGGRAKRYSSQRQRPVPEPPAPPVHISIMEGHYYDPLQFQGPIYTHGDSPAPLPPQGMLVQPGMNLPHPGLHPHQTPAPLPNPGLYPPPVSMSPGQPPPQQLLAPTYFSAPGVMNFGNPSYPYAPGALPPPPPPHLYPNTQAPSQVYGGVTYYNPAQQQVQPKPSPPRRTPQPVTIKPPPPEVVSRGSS
UniProt Q16630, sequence (Q16630 whole entry, looked up): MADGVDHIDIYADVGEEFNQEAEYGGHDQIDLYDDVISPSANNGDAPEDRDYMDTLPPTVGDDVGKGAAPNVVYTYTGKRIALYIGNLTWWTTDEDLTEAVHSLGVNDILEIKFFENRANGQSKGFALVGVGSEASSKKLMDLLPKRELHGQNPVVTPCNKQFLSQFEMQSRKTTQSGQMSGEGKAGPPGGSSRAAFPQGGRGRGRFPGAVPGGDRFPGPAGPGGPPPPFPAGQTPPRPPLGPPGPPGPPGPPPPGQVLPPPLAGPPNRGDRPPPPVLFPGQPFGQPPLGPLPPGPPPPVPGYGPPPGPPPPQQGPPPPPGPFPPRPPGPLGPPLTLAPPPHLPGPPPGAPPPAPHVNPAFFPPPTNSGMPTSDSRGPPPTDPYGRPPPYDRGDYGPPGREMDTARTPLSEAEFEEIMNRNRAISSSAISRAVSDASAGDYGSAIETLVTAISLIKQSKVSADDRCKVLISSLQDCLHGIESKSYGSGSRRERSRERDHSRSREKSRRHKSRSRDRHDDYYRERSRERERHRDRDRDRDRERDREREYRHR
UniProt O14757, sequence (O14757 whole entry, looked up): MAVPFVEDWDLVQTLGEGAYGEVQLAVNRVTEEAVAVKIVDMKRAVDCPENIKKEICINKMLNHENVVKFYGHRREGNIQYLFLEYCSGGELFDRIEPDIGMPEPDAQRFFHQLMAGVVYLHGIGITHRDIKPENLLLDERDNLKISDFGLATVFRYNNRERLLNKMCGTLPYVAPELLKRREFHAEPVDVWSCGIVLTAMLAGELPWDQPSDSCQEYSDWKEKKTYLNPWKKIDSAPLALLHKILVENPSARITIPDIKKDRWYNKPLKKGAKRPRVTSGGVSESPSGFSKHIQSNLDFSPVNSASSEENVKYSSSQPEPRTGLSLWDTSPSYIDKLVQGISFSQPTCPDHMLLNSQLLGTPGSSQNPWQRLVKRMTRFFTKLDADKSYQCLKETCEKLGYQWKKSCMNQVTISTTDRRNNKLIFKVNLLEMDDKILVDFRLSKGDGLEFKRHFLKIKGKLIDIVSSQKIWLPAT
UniProt P23786, sequence (P23786 whole entry, looked up): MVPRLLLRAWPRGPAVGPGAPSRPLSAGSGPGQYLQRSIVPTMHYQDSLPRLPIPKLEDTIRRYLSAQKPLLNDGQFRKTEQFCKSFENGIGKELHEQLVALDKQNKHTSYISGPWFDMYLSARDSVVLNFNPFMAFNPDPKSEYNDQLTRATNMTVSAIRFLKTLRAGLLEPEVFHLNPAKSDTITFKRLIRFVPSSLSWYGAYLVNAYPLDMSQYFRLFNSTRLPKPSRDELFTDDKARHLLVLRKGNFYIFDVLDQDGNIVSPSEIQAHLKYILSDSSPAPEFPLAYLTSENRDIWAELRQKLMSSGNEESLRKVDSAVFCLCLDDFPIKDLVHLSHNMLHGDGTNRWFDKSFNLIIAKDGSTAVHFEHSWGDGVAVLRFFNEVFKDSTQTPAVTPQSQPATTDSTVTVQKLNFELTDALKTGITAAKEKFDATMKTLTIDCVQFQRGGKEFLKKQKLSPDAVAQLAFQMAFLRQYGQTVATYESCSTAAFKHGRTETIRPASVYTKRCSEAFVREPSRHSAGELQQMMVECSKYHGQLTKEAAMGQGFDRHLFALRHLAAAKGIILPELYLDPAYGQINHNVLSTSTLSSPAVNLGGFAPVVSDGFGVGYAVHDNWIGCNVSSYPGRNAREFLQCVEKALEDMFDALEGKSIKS
UniProt P19784, sequence (P19784 whole entry, looked up): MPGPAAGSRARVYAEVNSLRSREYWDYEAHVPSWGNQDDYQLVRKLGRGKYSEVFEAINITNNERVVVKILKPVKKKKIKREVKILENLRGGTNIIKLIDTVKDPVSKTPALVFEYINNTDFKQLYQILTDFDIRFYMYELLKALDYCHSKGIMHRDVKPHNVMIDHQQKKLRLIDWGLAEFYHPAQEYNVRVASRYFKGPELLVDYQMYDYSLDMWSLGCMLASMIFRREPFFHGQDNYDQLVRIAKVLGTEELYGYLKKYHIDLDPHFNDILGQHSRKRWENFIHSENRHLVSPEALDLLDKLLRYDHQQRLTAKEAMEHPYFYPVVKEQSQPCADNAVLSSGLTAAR
UniProt P41240, sequence (P41240 whole entry, looked up): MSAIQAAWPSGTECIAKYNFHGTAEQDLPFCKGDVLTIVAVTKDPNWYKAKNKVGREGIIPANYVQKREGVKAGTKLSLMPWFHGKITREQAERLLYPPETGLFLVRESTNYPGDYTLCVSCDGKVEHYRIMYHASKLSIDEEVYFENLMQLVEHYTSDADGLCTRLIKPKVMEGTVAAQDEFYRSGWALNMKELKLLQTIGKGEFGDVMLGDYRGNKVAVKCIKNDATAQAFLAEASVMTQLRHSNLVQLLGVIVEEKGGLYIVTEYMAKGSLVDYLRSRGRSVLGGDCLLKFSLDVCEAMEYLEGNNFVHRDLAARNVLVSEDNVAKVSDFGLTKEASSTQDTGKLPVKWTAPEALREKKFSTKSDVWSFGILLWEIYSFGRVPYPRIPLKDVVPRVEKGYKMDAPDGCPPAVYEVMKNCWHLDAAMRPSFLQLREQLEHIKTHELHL
UniProt Q96KP4, sequence (Q96KP4 whole entry, looked up): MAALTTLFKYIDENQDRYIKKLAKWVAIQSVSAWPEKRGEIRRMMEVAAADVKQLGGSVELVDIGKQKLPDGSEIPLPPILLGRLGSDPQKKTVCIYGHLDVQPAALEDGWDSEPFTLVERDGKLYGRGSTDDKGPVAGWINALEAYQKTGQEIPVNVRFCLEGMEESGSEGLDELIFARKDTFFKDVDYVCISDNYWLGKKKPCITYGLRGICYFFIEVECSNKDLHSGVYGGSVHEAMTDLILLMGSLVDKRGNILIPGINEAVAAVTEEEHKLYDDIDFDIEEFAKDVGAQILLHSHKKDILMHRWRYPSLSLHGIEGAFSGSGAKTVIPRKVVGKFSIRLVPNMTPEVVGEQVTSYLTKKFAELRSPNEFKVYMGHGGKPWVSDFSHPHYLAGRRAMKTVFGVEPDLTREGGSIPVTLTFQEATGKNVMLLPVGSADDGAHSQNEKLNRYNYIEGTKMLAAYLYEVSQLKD
UniProt P05937, sequence (P05937 whole entry, looked up): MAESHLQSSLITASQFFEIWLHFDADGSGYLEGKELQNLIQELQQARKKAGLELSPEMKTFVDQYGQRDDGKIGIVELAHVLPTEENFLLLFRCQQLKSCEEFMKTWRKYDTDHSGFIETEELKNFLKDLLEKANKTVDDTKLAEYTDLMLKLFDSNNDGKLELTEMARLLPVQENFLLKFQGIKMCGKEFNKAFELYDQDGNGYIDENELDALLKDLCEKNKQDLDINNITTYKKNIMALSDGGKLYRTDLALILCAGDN
UniProt O95628, sequence (O95628 whole entry, looked up): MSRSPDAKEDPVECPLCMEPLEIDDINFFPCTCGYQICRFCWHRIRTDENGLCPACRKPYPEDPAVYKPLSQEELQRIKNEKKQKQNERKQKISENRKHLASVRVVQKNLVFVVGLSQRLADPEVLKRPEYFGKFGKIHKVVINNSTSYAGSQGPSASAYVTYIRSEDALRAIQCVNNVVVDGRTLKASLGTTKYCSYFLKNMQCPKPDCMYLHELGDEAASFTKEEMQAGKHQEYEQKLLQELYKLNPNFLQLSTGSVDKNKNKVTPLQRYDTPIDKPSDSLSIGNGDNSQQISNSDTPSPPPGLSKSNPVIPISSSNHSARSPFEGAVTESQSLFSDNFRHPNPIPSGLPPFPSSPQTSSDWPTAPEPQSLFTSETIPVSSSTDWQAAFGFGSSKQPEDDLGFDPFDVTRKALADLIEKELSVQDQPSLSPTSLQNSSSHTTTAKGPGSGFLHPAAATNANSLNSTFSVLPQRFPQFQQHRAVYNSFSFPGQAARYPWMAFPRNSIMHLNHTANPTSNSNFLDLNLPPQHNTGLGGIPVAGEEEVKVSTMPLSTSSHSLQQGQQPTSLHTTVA
UniProt Q5RI15, sequence (Q5RI15 whole entry, looked up): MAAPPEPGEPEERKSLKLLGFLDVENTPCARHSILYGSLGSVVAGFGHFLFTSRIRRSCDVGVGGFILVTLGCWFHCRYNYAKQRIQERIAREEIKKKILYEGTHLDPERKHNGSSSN
UniProt P61024, sequence (P61024 whole entry, looked up): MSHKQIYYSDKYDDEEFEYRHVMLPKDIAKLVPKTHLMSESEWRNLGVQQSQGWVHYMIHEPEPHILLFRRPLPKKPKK

| Target | log2 fold change [1] | log2 fold change (filanesib) | log2 fold change (zotarolimus) | log2 fold change (idasanutlin) | log2 fold change (alisertib) | log2 fold change [2] | log2 fold change (gefitinib) | log2 fold change [3] | log2 fold change (lapatinib) | log2 fold change (pictilisib) |
| --- | --- | --- | --- | --- | --- | --- | --- | --- | --- | --- |
| CRK (UniProt P46108) | 0.072 | 0.008 | 0.144 | 0.061 | -0.107 | 0.011 | -0.006 | 0.025 | 0.012 | 0.043 |
| CKS1B (UniProt P61024) | -0.045 | 0.047 | 0.013 | -0.011 | -0.012 | -0.048 | -0.008 | 0.031 | 0.004 | -0.007 |
| CHEK1 (UniProt O14757) | 0.005 | -0.025 | -0.029 | -0.041 | -0.041 | -0.805 (active) | -0.06 | 0.055 | -0.007 | 0.016 |
| CDK5 (UniProt Q00535) | 0.004 | 0.024 | -0.003 | -0.099 | -0.046 | 0.054 | 0.002 | 0 | -0.033 | -0.011 |
| CSE1L (UniProt P55060) | 0.024 | -0.1 | 0.027 | -0.135 | -0.059 | 0.005 | -0.018 | -0.019 | -0.036 | -0.015 |
| CERS2 (UniProt Q96G23) | -0.045 | -0.117 | -0.062 | -0.047 | -0.129 | -0.107 | -0.095 | -0.005 | -0.03 | -0.262 (active) |
| CEPT1 (UniProt Q9Y6K0) | 0.029 | -0.277 | -0.095 | -0.142 | 0.009 | 0.022 | -0.025 | 0.036 | 0.095 | 0.011 |
| CDK1 (UniProt P06493) | 0.04 | 0.024 | 0.007 | 0.02 | -0.083 | -0.036 | 0.009 | 0.017 | 0.008 | -0.002 |
| CHAC2 (UniProt Q8WUX2) | -0.007 | -0.032 | 0.066 | -0.019 | 0.026 | -0.061 | -0.03 | 0.06 | 0.029 | 0.077 |
| CASC3 (UniProt O15234) | 0 | 0.17 | -0.105 | 0.038 | -0.051 | 0.16 | 0 | -0.105 | -0.077 | -0.066 |
| CDKN1B (UniProt P46527) | 0.085 | -0.02 | -0.007 | -0.033 | 0.068 | 0.104 | 0.124 | -0.076 | -0.03 | -0.02 |
| CSNK2A2 (UniProt P19784) | -0.042 | -0.019 | -0.003 | -0.094 | 0.001 | -0.177 | -0.031 | 0.033 | 0.02 | 0.128 |
| CHST10 (UniProt O43529) | -0.11 | 0.021 | 0.088 | 0.062 | -0.014 | -0.073 | -0.071 | 0.088 | 0.058 | 0.027 |
| CIT isoform 4 (UniProt O14578) | -0.099 | 0.055 | -0.003 | 0.027 | -0.036 | -0.228 (active) | -0.12 | -0.06 | 0.031 | -0.044 |
| CDK5RAP3 isoform 4 (UniProt Q96JB5) | -0.008 | -0.085 | 0.026 | -0.091 | -0.001 | 0.075 | 0.024 | 0.004 | -0.034 | -0.015 |
| CNDP2 (UniProt Q96KP4) | -0.171 | -0.145 | 0.041 | -0.024 | -0.049 | -0.001 | -0.008 | 0.027 | 0.017 | 0.021 |
| CALB1 (UniProt P05937) | 0.029 | -0.192 | 0.006 | -0.024 | -0.022 | -0.071 | -0.024 | 0.015 | 0.013 | 0.027 |
| CNOT4 isoform 6 (UniProt O95628) | -0.057 | 0.017 | -0.023 | -0.001 | -0.036 | 0.037 | -0.007 | -0.012 | -0.008 | 0.036 |
| CHERP (UniProt Q8IWX8) | 0.04 | 0.266 | 0.051 | 0.063 | 0.002 | -0.227 | -0.02 | 0.002 | -0.023 | 0.038 |
| CNOT2 (UniProt Q9NZN8) | -0.006 | 0.006 | 0.014 | 0.005 | -0.01 | 0.021 | 0.017 | -0.021 | 0.048 | 0.04 |
| COX20 isoform 2 (UniProt Q5RI15) | -0.029 | -0.011 | -0.029 | -0.039 | -0.025 | 0.06 | -0.01 | 0.012 | -0.014 | -0.081 |
| C4A (UniProt P0C0L4) | 0.042 | 0.014 | -0.615 (active) | 0.068 | -0.005 | 0.001 | -0.198 | 0.175 | -0.078 | -0.291 |
| CELF2 isoform 3 (UniProt O95319) | 0.115 | 0.052 | -0.035 | -0.044 | -0.122 | 0.1 | -0.027 | -0.006 | 0.032 | 0.051 |
| CDC42BPA isoform 6 (UniProt Q5VT25) | -0.005 | 0.009 | 0.081 | 0.004 | -0.04 | -1.1 (active) | -0.096 | -0.027 | 0.106 | 0.118 |
| C9orf64 (UniProt Q5T6V5) | 0.07 | -0.091 | 0.038 | -0.062 | 0.078 | -0.079 | -0.062 | -0.022 | 0.043 | -0.055 |
| CPT2 (UniProt P23786) | 0.114 | -0.207 | 0.798 (active) | 0.806 (active) | -0.067 | -0.199 | 0.343 | -0.005 | 0.058 | 0.57 |
| CSK (UniProt P41240) | 0.034 | -0.049 | 0.007 | -0.056 | -0.018 | 0.024 | 0.024 | -0.049 | 0.008 | 0.02 |
| CTBS (UniProt Q01459) | -0.006 | -0.038 | 0.002 | 0.018 | -0.032 | 0.026 | 0.01 | 0.055 | 0.004 | -0.068 |
| CPSF6 isoform 2 (UniProt Q16630) | -0.03 | 0.036 | 0.016 | 0.034 | -0.046 | 0.063 | 0.023 | 0.025 | -0.016 | 0.055 |
| CHAMP1 (UniProt Q96JM3) | -0.001 | -0.008 | 0.07 | 0.005 | 0.006 | 0.025 | 0.029 | 0.022 | -0.065 | 0.107 |
